Experimental data: PubChem BioAssay AID602323 (The Scripps Research Institute Molecular Screening Center, 2012)
A number with no mark means an inactive call. Active and inactive are the calls of the source. How the calls were made is not given here.

System: 80kDa SH
Assay: serine hydrolase inhibition in mouse brain membranes, late-stage follow-up, selectivity assay for DAGLb inhibitor project, biochemical, gel-based competitive ABPP, fluorescence, set 2 (AID 602323)
Conditions: mouse brain membrane, at 1 µM, hits give high values

| SMILES | inhibition |
| --- | --- |
| O=C(N(CCc1ccccc1)Cc1ccco1)n1cc(-c2ccc(OC(F)(F)F)cc2)nn1 | 80% (active) |
| O=C(c1ccc(-c2cn(C(=O)N3CCCCC3Cc3ccccc3)nn2)cc1)N1CCCCC1 (centres undefined) | 20% |
| O=C(N1CCCCC1Cc1ccccc1)n1cc(-c2ccc(-c3cccc(C(F)(F)F)c3)cc2)nn1 (centres undefined) | 0% |
| O=C(N1CCCCC1Cc1ccccc1)n1cc(-c2ccc(-c3ccoc3)cc2)nn1 (centres undefined) | 20% |
| O=C(N1CCCCC1Cc1ccccc1)n1cc(-c2ccc(-c3ccccc3Cl)cc2)nn1 (centres undefined) | 0% |
| O=C(N1CCCCC1Cc1ccccc1)n1cc(-c2ccc(OC(F)(F)F)cc2)nn1 (centres undefined) | 20% |
| O=C(N1CCCCC1Cc1ccccc1)n1cc(-c2ccc(-c3ccc(C(F)(F)F)cc3)cc2)nn1 (centres undefined) | 0% |
| CC(C)(C)OC(=O)NCCCCCN(CCc1ccccc1)C(=O)n1cc(-c2ccc(OC(F)(F)F)cc2)nn1 | 80% (active) |
| O=C(N1CCCCC1Cc1ccccc1)n1cc(-c2ccc(-c3ccc(OC(F)(F)F)cc3)cc2)nn1 (centres undefined) | 0% |
| O=C(N1CCCCC1Cc1ccccc1)n1cc(-c2cccc(-c3ccccc3)c2)nn1 (centres undefined) | 0% |
| Cc1ccccc1-c1ccc(-c2cn(C(=O)N3CCCCC3Cc3ccccc3)nn2)cc1 (centres undefined) | 0% |
| O=C(N1CCCCC1Cc1ccccc1)n1cc(-c2ccc(Br)cc2)nn1 (centres undefined) | 50% (active) |
| O=C(N1CCCCC1Cc1ccccc1)n1ncc(-c2ccc(OC(F)(F)F)cc2)n1 (centres undefined) | 50% (active) |
| O=C(N1CCCCC1Cc1ccccc1)n1cc(-c2ccc(-c3ccccc3C(F)(F)F)cc2)nn1 (centres undefined) | 0% |
| O=C(c1ccc(-c2ccc(-c3cn(C(=O)N4CCCCC4Cc4ccccc4)nn3)cc2)cc1)N1CCCCC1 (centres undefined) | 40% |
| O=C(N1CCCCC1Cc1ccccc1)n1cc(-c2ccc(-c3ccc4c(c3)OCO4)cc2)nn1 (centres undefined) | 0% |
| O=C(N1CCCCC1Cc1ccccc1)n1cc(-c2ccc(-c3cccc(CO)c3)cc2)nn1 (centres undefined) | 10% |
| O=C(N1CCCCC1Cc1ccccc1)n1cc(-c2ccccc2-c2ccccc2)nn1 (centres undefined) | 80% (active) |
| O=C(N1CCCCC1Cc1ccccc1)n1ncc(C(O)(c2ccccc2)c2ccccc2)n1 (centres undefined) | 20% |
| O=C(N1CCCCC1Cc1ccccc1)n1cc(-c2ccc(-c3ccccc3CO)cc2)nn1 (centres undefined) | 5% |
| O=C(N1CCCCC1Cc1ccccc1)n1cc(-c2cc(F)cc(F)c2)nn1 (centres undefined) | 80% (active) |
| CC(C)CN(CCc1ccccc1)C(=O)n1cc(-c2ccc(OC(F)(F)F)cc2)nn1 | 80% (active) |
| COc1ccccc1-c1ccc(-c2cn(C(=O)N3CCCCC3Cc3ccccc3)nn2)cc1 (centres undefined) | 0% |
| O=C(N1CCCCC1Cc1ccccc1)n1cc(-c2ccc(-c3ccccc3OC(F)(F)F)cc2)nn1 (centres undefined) | 10% |
